{
  "source": "PubChem BioAssay (NCATS)",
  "note": "Inconclusive results are not listed. Values without a mark were called inactive. Active and inactive are the calls of the source. The call rests on the fitted dose curve; in most records, active means well fitted activation curve with a large enough effect; inconclusive means small, poorly fitted or top-dose-only effect; inactive means no such curve, though single readings can be large or run the other way. Peptide text beside a SMILES is read from it. * marks the point of attachment. Cbz = O=C(OCc1ccccc1)*; CH2F = FC*",
  "data": [
    {"target": "Cellular tumor antigen p53 (Homo sapiens) (UniProt P04637)", "sequence (P04637 whole entry, looked up)": "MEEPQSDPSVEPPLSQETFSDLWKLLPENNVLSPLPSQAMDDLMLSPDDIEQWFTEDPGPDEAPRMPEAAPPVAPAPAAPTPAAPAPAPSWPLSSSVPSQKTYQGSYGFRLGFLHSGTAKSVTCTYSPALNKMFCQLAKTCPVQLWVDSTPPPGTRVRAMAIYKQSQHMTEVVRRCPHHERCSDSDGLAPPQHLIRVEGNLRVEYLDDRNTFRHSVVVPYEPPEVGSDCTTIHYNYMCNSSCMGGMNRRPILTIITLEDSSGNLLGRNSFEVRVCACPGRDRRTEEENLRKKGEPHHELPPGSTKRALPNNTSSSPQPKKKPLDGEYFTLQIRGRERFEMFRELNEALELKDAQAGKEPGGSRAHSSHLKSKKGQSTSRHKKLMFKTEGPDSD", "assay": "Primary qHTS for small molecule compounds that upregulate eGFP-tagged delta133p53alpha (in N-terminal) cells. (AID 2060322); further: nearly all actives have a fitted effect of over 75% in size; further: potency means the concentration at half of the fitted maximal effect;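 on activation: series mostly up to about 56 µM; 0% = DMSO vehicle and 100% = reference activator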", "conditions": "NCI-H358 eGFP-delta133p53alpha fluorescence, 24 h; activation: active compounds read high", "outline": "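NCI-H358 cells pre-induced 24 h with 10 ng/ml doxycycline to express N-terminal eGFP-delta133p53alpha, then dosed 24 h at 37C without doxycycline; fixed, Hoechst-stained, GFP intensity by laser scanning cytometry, normalized to DMSO (0%) and 57.5 uM 5-azacytidine (100%).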", "units": {"activation": "%"}, "values": [
      {"smiles": "CC1C(O)C(O)C2C(C(=O)OCCc3ccc(O)cc3)=COC(O[C@@H]3O[C@H](CO)[C@@H](O)[C@H](O)[C@H]3O)C12", "note": "(stereo not given in full)", "activation": 11.5},
      {"smiles": "C=CC(C)(O)CC/C=C(\\C)C(=O)O[C@@H]1[C@@H](O)[C@H](OC(C)(C=C)CC/C=C(\\C)C(=O)O[C@@H]2O[C@H](CO)[C@@H](O)[C@H](O)[C@H]2O)O[C@H](CO)[C@H]1OC(=O)/C(C)=C/CCC(C)(O)C=C", "note": "(stereo not given in full)", "activation": -19.8},
      {"smiles": "CC12CCC(OC3OC(CO)C(O)C(OC4OC(CO)C(O)C(O)C4O)C3O)CC1=CCC1C2CCC2(C)/C(=C3/COC(=O)C3)CCC12O", "note": "(stereo not given)", "activation": -13},
      {"smiles": "C/C=C1/[C@H](O[C@@H]2O[C@H](CO)[C@@H](O)[C@H](O)[C@H]2O)OC=C(C(=O)OC)[C@H]1CC(=O)OCCc1ccc(O)c(O)c1", "activation": 5.34},
      {"smiles": "COc1ccc(Oc2c(Cl)cnn(C3c4ccccc4-c4ccccc43)c2=O)cc1", "activation": 13.4},
      {"smiles": "O=C(COc1cccc2c(=O)[nH]ccc12)c1ccccc1", "activation": -14.5},
      {"smiles": "COc1cc(/C=C/C(=O)O)ccc1O[C@@H]1O[C@H](CO)[C@@H](O)[C@H](O)[C@H]1O[C@@H]1OC[C@](O)(CO)[C@H]1O", "activation": -13},
      {"smiles": "Nc1nc(NC2CC2)cc(-c2cccc(Cl)c2Cl)n1", "Potency": "6.01 µM (active)"},
      {"smiles": "COc1cc(C(C)=O)ccc1O[C@@H]1O[C@H](CO[C@@H]2OC[C@@H](O)[C@H](O)[C@H]2O)[C@@H](O)[C@H](O)[C@H]1O", "activation": 9.16},
      {"smiles": "CC1(C)C2CCC(CO[C@@H]3O[C@H](CO[C@@H]4OC[C@](O)(CO)[C@H]4O)[C@@H](O)[C@H](O)[C@H]3O)C1C2", "note": "(stereo not given in full)", "activation": -5.34},
      {"smiles": "O=C1C[C@@]2(C(=O)N1)C(=O)N(Cc1ccc(Br)cc1F)C(=O)c1cccn12", "activation": -11.7},
      {"smiles": "CN(CC1COCCO1)S(=O)(=O)Nc1ccc2ccc3ncc(-c4cnn(C)c4)cc3c(=O)c2c1", "note": "(stereo not given)", "activation": 0.893},
      {"smiles": "CC(=O)OC[C@]12[C@H](OC(C)=O)[C@H](OC(=O)c3ccccc3)[C@@H]3[C@@H](OC(C)=O)[C@]1(OC3(C)C)[C@H](C)C[C@H](OC(=O)c1ccccc1)[C@@H]2OC(=O)c1ccccc1", "activation": -31.3},
      {"smiles": "COC(=O)C1=COC(OC2OC(CO)C(O)C(O)C2O)C2C(C)C(OC(=O)/C=C/c3ccc(O)cc3)C(O)C12", "note": "(stereo not given)", "activation": -8.93},
      {"smiles": "CC(C)C[C@@H](N)C(=O)N[C@H]1C(=O)N[C@@H](CC(N)=O)C(=O)N[C@H]2C(=O)N[C@H]3C(=O)N[C@H](C(=O)N[C@H](C(=O)O)c4cc(O)cc(O)c4-c4cc3ccc4O)[C@H](O)c3ccc(c(Cl)c3)Oc3cc2cc(c3O[C@@H]2O[C@H](CO)[C@@H](O)[C@H](O)[C@H]2O[C@H]2C[C@](C)(N)[C@H](O)[C@H](C)O2)Oc2ccc(cc2Cl)[C@H]1O", "activation": 6.33},
      {"smiles": "CC1(O)CC(O)C2C(C(=O)O)=COC(OC3OC(CO)C(O)C(O)C3OC(=O)/C=C/c3ccc(O)cc3)C21", "note": "(stereo not given)", "activation": -15.3},
      {"smiles": "COC1=CC(=O)CC(C)C12Oc1cc(OC)cc(O)c1C2=O", "note": "(stereo not given)", "activation": 16.8},
      {"smiles": "C/C(=C\\CCC(C)(C)O)CCO[C@@H]1O[C@H](CO[C@@H]2O[C@@H](C)[C@H](O)[C@@H](O)[C@H]2O)[C@@H](O)[C@H](O)[C@H]1O", "activation": 0},
      {"smiles": "CC1CCC2C(C(=O)O)=CC3CC(C)(C)CC132", "note": "(stereo not given)", "activation": 2.29},
      {"smiles": "C=C(C)C1CCC2(C(=O)OC3OC(COC4OC(CO)C(O)C(O)C4O)C(OC4OC(C)C(O)C(O)C4O)C(O)C3O)CCC3(C(=O)O)C(CCC4C5(C)CCC(=O)C(C)(C)C5CCC43C)C12", "note": "(stereo not given)", "activation": -8.4},
      {"smiles": "COc1c2c(c(C)c3c1C(=O)OC3)OC1(C)CC(O)C34OC(OC)(CCC3(C)C1C2)OC4(C)CO", "note": "(stereo not given)", "activation": 13},
      {"smiles": "C[C@@H]1C/C=C/C=C\\C=C\\C=C\\[C@H](O[C@@H]2O[C@H](C)[C@@H](O)[C@H](N)[C@@H]2O)C[C@@H]2O[C@](O)(C[C@@H](O)C[C@H]3O[C@@H]3/C=C/C(=O)O1)C[C@H](O)[C@H]2C(=O)O", "activation": 13.7},
      {"smiles": "COC(=O)CC[C@H](NC(=O)[C@H](CC(C)C)NC(=O)OCc1ccccc1)C(=O)N[C@@H](Cc1cnc[nH]1)C(=O)N[C@@H](CC(=O)OC)C(=O)CF", "note": "(Cbz-LE(OMe)HD(OMe)-CH2F)", "activation": 23.7},
      {"smiles": "CCC(CCO[C@@H]1O[C@H](CO[C@H]2OC[C@](O)(CO)[C@H]2O)[C@@H](O)[C@H](O)[C@H]1O)C(C)(C)O", "note": "(stereo not given in full)", "activation": -6.87},
      {"smiles": "COc1cc(CCc2ccccc2)c(C(=O)O)c2c1CC(C(C)(C)O)O2", "note": "(stereo not given)", "activation": -13},
      {"smiles": "CC1(CO)CC2C(O)C(=O)C3(CO)CC3(C)C2C1", "note": "(stereo not given)", "activation": -2.29},
      {"smiles": "C=C1C(=O)O[C@@H]2C[C@@H](C)[C@]34C[C@]5(C(=O)O[C@H]6CC(C)=C([C@H](C)CCCO)[C@H](OC(=O)C(C)CC)[C@H]65)[C@@H](C(C)=C3C[C@@H]12)[C@H]4OC(C)=O", "note": "(stereo not given in full)", "Potency": "6.3 µM (active)"},
      {"smiles": "CC1=C2C[C@H]3O[C@@]3(C)CCC3O[C@@]3(C)C[C@@]2(O)OC1=O", "note": "(stereo not given in full)", "activation": -2.29},
      {"smiles": "COc1ccc(CC(=O)NCc2ccccc2-c2ccccc2C(=O)NCCc2cccnc2)cc1", "activation": 0.955},
      {"smiles": "CC1=CC(=O)CC2C1(O)CCC(C)C21CC(c2ccoc2)OC1=O", "note": "(stereo not given)", "activation": 6.87},
      {"smiles": "CC[C@@H](C)[C@@H]1OC2(C=C[C@H]1C)C[C@@H]1C[C@H](C/C=C(\\C)[C@H](O[C@H]3C[C@H](OC)[C@H](O[C@H]4C[C@H](OC)[C@H](NC(C)=O)[C@H](C)O4)[C@H](C)O3)[C@H](C)/C=C/C=C3\\CO[C@H]4[C@H](O)C(C)=C[C@@H](C(=O)O1)[C@@]34O)O2", "note": "(stereo not given in full)", "activation": 24.3},
      {"smiles": "C=C(COC(=O)C(O)C(O)CN)C12OC1C1(C)C(=CC2=O)C(O)C(O)CC1C", "note": "(stereo not given)", "activation": -7.63},
      {"smiles": "C/C=C/C1=CC2=CC(=O)C(C)(O)C(OC(=O)c3c(C)cc(O)cc3O)C2CO1", "note": "(stereo not given)", "activation": -12.2},
      {"smiles": "CC(C)c1ccc(CC(=O)N2CCC[C@@H](c3cccc(OC(C)(C)C(=O)O)c3)C2)cc1", "activation": 7},
      {"smiles": "CC(C)c1ccc2c(c1)[C@H](O)CC1[C@@](C)(C(=O)O)CCC[C@]21C", "note": "(stereo not given in full)", "activation": -4.46},
      {"smiles": "C=CC1(C)C=C2C(=O)OC(=O)C3=C(CCCC3(C)C)C2(O)CC1", "note": "(stereo not given)", "activation": -22.9},
      {"smiles": "C=C1C(=O)OC2C(OC(=O)C=C(C)C)C(C)=C3C(=O)C=C(C)C3C(O)C12", "note": "(stereo not given)", "Potency": "14.8 µM (active)"},
      {"smiles": "CCOC(=O)c1csc(Nc2ccc(Cl)cc2)n1", "activation": -7},
      {"smiles": "CC(C)=CC[C@H]1O[C@]2(O)C([C@H]3CCC4[C@@]5(C)CC[C@H](O[C@@H]6O[C@H](CO)[C@H](O)[C@H](O[C@@H]7O[C@H](CO)[C@@H](O)[C@H](O)[C@H]7O)[C@H]6O[C@@H]6O[C@@H](C)[C@H](O)[C@@H](O)[C@H]6O)C(C)(C)C5CC[C@@]4(C)[C@]3(C)[C@H]2O)[C@@]1(C)O", "note": "(stereo not given in full)", "activation": 17.6},
      {"smiles": "CCC1OC(=O)C(C)CC(C)C(=O)/C(C)=C/C(C)C(=O)/C=C/C1(C)O", "note": "(stereo not given)", "activation": 3.05}
    ]}
  ]
}
